What all share (experiment): glycan array binding signal (z-score within array); higher = stronger binding
What all share (conditions): glycan notation: IUPAC condensed, linker removed

The target in experiment [1] is Fuc(a1-2)Gal(b1-3)GalNAc(b1-3)Gal(a1-4)Gal(b1-4)Glc. In short, it runs like this:
(§1)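 The binding signal is a Z-score computed within each array. Data were drawn from 3228 arrays in the Consortium for Functional Glycomics database, restricted to those with a known protein sequence. Scores were averaged over arrays of the same protein sequence at different concentrations or buffers, and over linkers, and negative values can be taken as non-binding.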

Another experiment addresses Fuc(a1-2)Gal(b1-4)GlcNAc. In short, it runs like this: as §1
Experiment [2] concerns the target Fuc(a1-2)Gal(b1-4)GlcNAc(b1-3)Gal(b1-4)GlcNAc. The method, boiled down: as §1
In experiment [3] the target is Fuc(a1-2)[Gal(a1-3)]Gal(b1-4)Glc. The method, boiled down:
as §1

Experiment [4] addresses Fuc(a1-2)[Gal(a1-4)]Gal(b1-4)GlcNAc. In short, it runs like this:
as §1

For experiment [5], the target named is Fuc(a1-2)[GalNAc(a1-3)]Gal(b1-4)GlcNAc. The method, boiled down:
as §1

The target of experiment [6] is Fuc(a1-3)[Gal(b1-4)]GlcNAc(b1-2)Man(a1-6)[Gal(b1-4)GlcNAc(b1-2)Man(a1-3)]Man(b1-4)GlcNAc(b1-4)GlcNAc. In short, it runs like this: as §1
Experiment [7] deals with Fuc(a1-3)[Gal3S(b1-4)]GlcNAc6S. The method, boiled down:
as §1

The next experiment deals with Gal(b1-3)Gal(b1-4)GlcNAc. The method, boiled down: as §1
For a further experiment, the target named is Gal(b1-4)Glc6S. In short, it runs like this: as §1
Experiment [8] addresses Gal(b1-4)GlcNAc(b1-2)Man(a1-3)[Gal(b1-4)GlcNAc(b1-2)Man(a1-6)]Man(b1-4)GlcNAc(b1-4)GlcNAc. The method, boiled down:
as §1

Experiment [9] concerns the target Gal(b1-4)GlcNAc(b1-3)[Gal(b1-4)GlcNAc(b1-6)]Gal(b1-4)GlcNAc. The method, boiled down:
as §1

Experiment [10] deals with Gal(b1-4)GlcNAc(b1-6)[Gal(b1-3)]GalNAc. In short, it runs like this: as §1
Experiment [11] deals with Gal3S(b1-4)[Fuc(a1-3)]Glc. The method, boiled down:
as §1

The target in the next experiment is Gal3S6S(b1-4)GlcNAc6S. The method, boiled down:
as §1

In a further experiment the target is GlcNAc(b1-3)GalNAc. The method, boiled down: as §1
The target in experiment [12] is GlcNAc(b1-3)[GlcNAc(b1-4)][GlcNAc(b1-6)]GlcNAc. The method, boiled down: as §1
Experiment [13] addresses Man(a1-2)Man(a1-3)[Man(a1-2)Man(a1-6)]Man. In short, it runs like this:
as §1

The target of experiment [14] is Neu5Ac(a2-3)Gal(b1-4)GlcNAc(b1-3)Gal(b1-4)[Fuc(a1-3)]GlcNAc. The method, boiled down: as §1
In experiment [15] the target is Neu5Ac(a2-8)Neu5Ac(a2-8)Neu5Ac. The method, boiled down: as §1

This is one part of a sample in which the strongest signals are shown more often than they occur.

B1: MCI4 (Toxoplasma gondii), Q9XZH7 (protein)
chain: MRASLPVHLVVCTQLSAVWFGVAKAHGGHRLEPHVPGFLQGFTDITPAGDDVSANVTSSEPAKLDLSCVHSDNKGSRAPTIGEPVPDVSLEQCAAQCKAVDGCTHFTYNDDSKMCHVKEGKPDLYDLTGGKTASRSCDRSCFEQHVSYEGAPDVMTAMVTSQSADCQAACAADPSCEIFTYNEHDQKCTFKGRGFSAFKERGVLGVTSGPKQFCDEGGKLTQEEMEDQISGCIQLSDVGSMTADLEEPMEADSVGACMERCRCDGRCTHFTFNDNTRMCYLKGDKMQLYSSPGDRTGPKSCDSSCFSNGVSYVDDPATDVETVFEISHPIYCQVICAANPLCTVFQWYASEAKCVVKRKGFYKHRKTGVTGVTVGPREFCDFGGSIRDREEADAVGSDDGLNAEATMANSPDFHDEVECVHTGNIGSKAQTIGEVKRASSLSECRARCQAEKECSHYTYNVKSGLCYPKRGKPQFYKYLGDMTGSRTCDTSCLRRGVDYSQGPEVGKPWYSTLPTDCQVACDAEDACLVFTWDSATSRCYLIGSGFSAHRRNDVDGVVSGPYTFCDNGENLQVLEAKDTE
For the molecule B1, the “glycan array binding signal (z-score)” value is -0.22 in experiment [1]; -0.204 with Fuc(a1-2)Gal(b1-4)GlcNAc; -0.214 in [2]; -0.206 in experiment [3]; -0.203 in experiment [4]; -0.21 in experiment [5]. Further, the “glycan array binding signal (z-score)” value in experiment [6] is -0.201; in experiment [7] it was -0.225; with Gal(b1-3)Gal(b1-4)GlcNAc, 5.93; with Gal(b1-4)Glc6S, 5.04; in experiment [8], 4.68; in [9] it was 7.5. For the same molecule, the “glycan array binding signal (z-score)” value was 5.16 in [10]; -0.213 in experiment [11]; -0.228 with Gal3S6S(b1-4)GlcNAc6S; -0.203 in the experiment with GlcNAc(b1-3)GalNAc; -0.202 in experiment [12]; -0.213 in [13]. For the same molecule, the “glycan array binding signal (z-score)” value in [14] and in [15] was -0.217 throughout.
